Screening data deposited in PubChem by The Scripps Research Institute Molecular Screening Center.
In the library only some 3.5% were active in any assay of this set; here they are far more common.
GPR151 activ = activators of human GPR151, primary screen, cell-based, PathHunter beta-arrestin, luminescence; G-protein coupled receptor 151 (Homo sapiens), Q8TDV0; PathHunter beta-arrestin GPR151 cells; activation, % at 11.2 µM; hit rate 1% among 650,000; in the data active means activation above about 4.9%;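 further: 0% = median of compound wells and 100% = cells with positive control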
Target sequence (Q8TDV0 whole entry, looked up): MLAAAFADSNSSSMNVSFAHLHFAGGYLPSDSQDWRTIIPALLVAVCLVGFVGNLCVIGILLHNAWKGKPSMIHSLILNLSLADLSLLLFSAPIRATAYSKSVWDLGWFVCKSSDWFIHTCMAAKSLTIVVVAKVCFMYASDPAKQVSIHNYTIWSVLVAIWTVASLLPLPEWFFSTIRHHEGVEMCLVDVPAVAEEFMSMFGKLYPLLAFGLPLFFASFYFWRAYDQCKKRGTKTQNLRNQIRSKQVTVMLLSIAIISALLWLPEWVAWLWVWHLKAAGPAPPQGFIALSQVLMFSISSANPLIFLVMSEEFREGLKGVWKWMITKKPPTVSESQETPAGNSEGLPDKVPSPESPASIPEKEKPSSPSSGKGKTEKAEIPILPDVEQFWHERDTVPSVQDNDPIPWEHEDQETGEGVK
TEAD-YAP inh = TEAD-YAP interaction inhibition, primary screen, TEAD-YAP interaction inhibitor project, luminescence, HEK-TIYL cells; inhibition, % at 9.12 µM; TEAD-Gal4/YAP UAS-luciferase luminescence; hit rate 1.4% among 640,000; in the data active means inhibition above about 32%;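 further: 0% = median of test compound wells and 100% = reference inhibitor wells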
FBW7 activator = FBW7 E3 ligase activators, primary screen, biochemical, AlphaScreen, human; F-box/WD repeat-containing protein 7 (Homo sapiens), Q969H0; AID 1259310, 2017; AlphaScreen FBW7–phospho-cyclin E peptide binding, activator screen; hit rate 0.13% among 650,000; normalized activity (activation), % at 26.1 µM; in the data active means normalized activity above about 1.9%;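 further: purified mutant Fbw7 with reduced substrate affinity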
MITF primary = MITF inhibitors, primary screen, biochemical, AlphaScreen, human. Microphthalmia-associated transcription factor (Homo sapiens), O75030. AlphaScreen MITF homodimerization, bead proximity signal. inhibition, % at 2.6 µM. hit rate 0.91% among 650,000. AID 1259374, 2018; in the data active means inhibition above about 50%;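 further: 0% = vehicle wells with protein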
MITF inh conf = MITF inhibitors, retest of hits, confirmation, biochemical, AlphaScreen, triplicate. hit rate 16% among 4,700. inhibition, % at 2.6 µM. AlphaScreen MITF homodimerization, biotin/His-MITF beads. shares compounds with MITF primary;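 active means inhibition above a cutoff derived from the DMSO control wells, cut at about 28% in these data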;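 further: 0% = MITF dimer wells with DMSO only; inhibitors lower the bead chemiluminescence by keeping MITF from dimerizing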
AlphaScreen DR = AlphaScreen optical interference compounds, dose response, counter-screen, biochemical, HTS | hit rate 6% among 480 | IC50, µM | shares compounds with MITF primary | AlphaScreen optical interference counterscreen, cell-free; call rule not given here
AlphaScreen intf2 = AlphaScreen optical interference compounds, counter-screen for MITF inhibitor project, biochemical, triplicate. hit rate 7.6% among 4,700. shares compounds with MITF primary. inhibition, % at 2.6 µM. LysRS AlphaScreen counterscreen, signal interference;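 active means inhibition above a cutoff derived from the DMSO control wells, cut at about 30% in these data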
An asterisk follows results filed as active; / = not tested or not shown.

SMILES | GPR151 activ | TEAD-YAP inh | FBW7 activator | MITF primary | MITF inh conf | AlphaScreen intf2 | others
Cc1ccc(S(=O)(=O)NC(CC(=O)N(C)Cc2ccccc2)c2ccco2)cc1 (stereo not given) | -1 | 2 | 0 | 20 | / | /
COc1cc(OC)c(OC)cc1CN1CCC(N2CC(C)OC(C)C2)CC1 (stereo not given) | 0 | 9 | 0 | 89* | -8 | -6
CC1CN(Cc2ccc(F)c(F)c2)CC(C)O1 (stereo not given) | 1 | 2 | 1 | 61* | 3 | 1
COc1ccccc1CNC(=O)c1ncoc1-c1ccccc1C(F)(F)F | -1 | -3 | 0 | -2 | / | /
Cc1ccc(NC(=O)CN2CCC(C(=O)NC3CC3)CC2)cc1 | -1 | 0 | 0 | 112* | 0 | -8
COc1cc(CN2CCN(Cc3ccccc3C(F)(F)F)CC2)cc(OC)c1OC | 1 | 3 | 0 | 73* | 6 | 13
CCc1cccc(CC)c1-n1c(SCC(=O)NC)nnc1-c1cccnc1 | 2 | -9 | 0 | -17 | / | /
COc1ccc2cc(/C=N/Nc3ccc(S(=O)(=O)O)cc3)ccc2c1 | 0 | 3 | 0 | 66* | 19 | -2
COc1ccc(S(=O)(=O)N2CC(C(=O)O)Oc3ccccc32)cc1 (stereo not given) | 4 | 1 | 0 | -10 | / | /
COC(=O)C1(O)CC(CC(C)C)=NN1C(=O)c1ccccc1 (stereo not given) | 0 | -21 | 0 | 71* | 0 | -4
O=[N+]([O-])c1cc2c(cc1CNCCCN1CCOCC1)OCO2 | 1 | 2 | 0 | 59* | -5 | -5
CCCCc1ccc(NC(=S)NN2CCOCC2)cc1 | 4 | -22 | 0 | -3 | / | /
C=CCNC(=O)c1noc2c1CC(C(C)(C)C)CC2 (stereo not given) | 0 | -3 | 0 | 10 | / | /
Cc1ncc(CO)c(/C=N/NC(=S)Nc2ccc(Cl)cc2)c1O | 0 | 9 | 0 | 64* | -15 | 21
COc1ccc(-c2cc(C(=O)NC3CC3)ccn2)cc1 | 3 | -13 | 0 | 6 | / | /
CC(C)(C)CC(C)(C)NC(=O)c1cc2n(n1)C(C(F)(F)F)CC(c1ccc3c(c1)OCO3)N2 (stereo not given) | 0 | -6 | 0 | 8 | / | /
CC(=O)N1CCN(C(=O)COc2ccc(Br)cc2)CC1 | -1 | -2 | 1 | 53* | 10 | 9
CN1CCN(CCCCOc2cccc(C=O)c2)CC1 | 1 | -2 | 0 | 61* | 6 | 17
COc1c(OC(C)=O)ccc(/C=N/NC(=O)COc2c(C)cccc2C)c1[N+](=O)[O-] | 0 | 20 | 0 | 7 | / | /
CC(C)(C)C1=Nc2ccccc2NC(=O)C1 | 0 | -4 | 0 | 13 | / | /
CCCCc1nc2ccccc2c(NC(=O)CN2CCN(C(=O)c3ccco3)CC2)c1CCC | -2 | -4 | 0 | 65* | -5 | 12
CC1CCCN(c2ccc(C(=O)NCc3ccc(Cl)c(Cl)c3)cc2[N+](=O)[O-])C1 (stereo not given) | 0 | 9 | 0 | 20 | / | /
Cc1oc2ccc(Cl)cc2[n+]1CCCS(=O)(=O)O | -1 | 9 | 1 | 8 | / | /
O=C1c2c(O)ccc(O)c2C(=O)c2c(O)ccc(O)c21 | 3 | 14 | 0 | 43 | / | /
O=C(CNC1CCCCC1)Nc1ccc(CN2CCCCC2)cc1 | 1 | -7 | 0 | 74* | 6 | 18
SMILES | GPR151 activ | TEAD-YAP inh | FBW7 activator | MITF primary | MITF inh conf | AlphaScreen intf2 | others
COc1ccc(Cl)cc1NS(=O)(=O)c1ccc(F)cc1 | -1 | -10 | 0 | -13 | / | /
COc1cccc(CN2CCN(Cc3ccccn3)CC2)c1OC | 0 | -8 | 0 | 64* | -4 | 13
CCc1ccc(OCCNC(=O)c2ccco2)cc1 | -2 | -23 | 0 | 3 | / | /
COc1ccc(CN2CCN(Cc3cc(OC)c(OC)cc3[N+](=O)[O-])CC2)cc1OC | 0 | 10 | 0 | 68* | 8 | 12
c1ccc(C2CCC(N3CCN(Cc4cccnc4)CC3)CC2)cc1 (stereo not given) | -1 | 2 | 0 | 65* | -10 | 12
Cc1nc(Nc2ccc3[nH]ncc3c2)cc(OC[C@@H](N)Cc2ccccc2)n1 | 0 | -1 | 0 | 7 | / | /
COc1ccc(Cc2nnc(N/N=C/c3c(CO)cnc(C)c3O)[nH]c2=O)cc1OC | 0 | 4 | -1 | 111* | 107* | 100*
CC1CCN(C2CCN(Cc3ccccc3F)CC2)CC1 | 1 | 7 | 0 | 64* | -2 | 0
CCOc1cc(-c2nnc(SCC(=O)NCc3ccc(C)cc3)nc2-c2ccc(OC)c(OCC)c2)ccc1OC | 0 | 11 | 0 | -6 | / | /
COc1cc(CN2CCCC(C(=O)N3CCCCCC3)C2)cc(OC)c1OC (stereo not given) | 0 | 0 | 0 | 61* | -7 | -9
CCOc1cccc(/C=N\NC(=O)c2ccc(Br)cc2)c1O | -1 | 13 | -1 | 20 | / | /
COc1cc(C(=O)NCC(=O)N=Nc2c(O)n(C)c3ccccc23)cc(OC)c1OC | -1 | 6 | 0 | 2 | / | /
O=S(=O)(c1cccc2ccccc12)N1CCN(c2ncccn2)CC1 | -1 | 7 | 0 | 13 | / | /
COc1cc2nc(CN(C)Cc3nccs3)nc(N)c2cc1OC | 1 | 5 | 0 | 73* | 48* | 100*
CCN(CC)c1cc(Nc2ccc(NC(C)=O)cc2)c([N+](=O)[O-])c2nonc12 | 2 | 7 | 0 | 6 | / | /
O=Nc1onc(-c2ccc([N+](=O)[O-])cc2)c1NO | 1 | 10 | 0 | -12 | / | /
O=C(c1cccnc1)N1CCN(Cc2ccccc2[N+](=O)[O-])CC1 | -1 | 5 | 0 | 82* | -2 | -3
COc1cc(OC)c(OC)cc1CN1CCN(C2CCC(C)CC2)CC1 (stereo not given) | -2 | -3 | 0 | 72* | 1 | -1
CC(=O)NC(=S)NNC(=O)c1ccccc1O | 0 | 30 | -2 | 76* | 39* | 100*
COCC(=O)NC(c1nnc2n1CCN(Cc1ccc(OC)c(C)c1OC)CC2)C(C)C (stereo not given) | 0 | 5 | 0 | -7 | / | /
NS(=O)(=O)c1ccc(N=Cc2cc3c(cc2[N+](=O)[O-])OCO3)cc1 | 1 | -2 | 0 | 64* | 56* | 9 | AlphaScreen DR=>6.5
C=C(C)CN(CC)C(=O)C1CCN(Cc2cc(OC)c(OC)c(OC)c2)CC1 | 1 | 5 | 0 | 56* | 10 | 14
COc1ccc(/C=C(/NC(=O)c2ccccc2)C(=O)Nc2ccc(F)cc2)cc1OC | 0 | 4 | 0 | 67* | 0 | 11
Oc1c(CN2CCN(c3cccc(Cl)c3)CC2)cc(COCc2ccccc2)c2cccnc12 | 0 | 13 | -1 | 9 | / | /
